PubChem BioAssay AID1851 (National Center for Advancing Translational Sciences (NCATS), 2009)
Out of some 16,000 compounds screened, about 4,000 (25%) were called active. Roughly 26% stayed inconclusive and do not appear here. The call rests on the fitted dose curve; in most records, active means well fitted curve in the direction sought with a large enough effect; inconclusive means small, poorly fitted or top-dose-only effect, or effect the other way; inactive means no such curve, though single readings can be large or run the other way. The list is a sample of the results.

Biological target: Cytochrome P450 2C9 (Homo sapiens) (UniProt P11712)
Assay: Cytochrome panel assay with activity outcomes
Settings: recombinant CYP, pro-luciferin dealkylation, luminescence, p450-cyp2c9; series mostly up to 57.1 µM
On the % scale 0 is the no-effect control and ±100 the full control effect.

Sequence of Cytochrome P450 2C9 (Homo sapiens) (P11712 whole entry, looked up): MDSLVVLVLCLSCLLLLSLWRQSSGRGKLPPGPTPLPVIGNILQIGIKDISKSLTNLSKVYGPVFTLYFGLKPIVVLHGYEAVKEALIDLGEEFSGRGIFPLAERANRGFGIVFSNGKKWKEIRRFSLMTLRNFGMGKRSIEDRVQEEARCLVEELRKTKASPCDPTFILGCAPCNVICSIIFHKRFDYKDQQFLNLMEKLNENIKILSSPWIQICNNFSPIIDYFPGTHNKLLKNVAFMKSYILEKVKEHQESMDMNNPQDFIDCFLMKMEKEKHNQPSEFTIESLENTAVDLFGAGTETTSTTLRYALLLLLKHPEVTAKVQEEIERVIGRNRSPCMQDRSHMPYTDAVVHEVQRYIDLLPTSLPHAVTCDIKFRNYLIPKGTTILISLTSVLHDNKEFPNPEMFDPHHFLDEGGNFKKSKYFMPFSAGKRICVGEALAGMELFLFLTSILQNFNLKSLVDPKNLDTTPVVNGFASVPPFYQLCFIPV

AC50, active:
COc1cc(-c2nnc(COC(=O)c3c4c(nc5ccccc35)CCCC4)o2)cc(OC)c1OC 2 µM, CSc1nsc(/C=C/Nc2ccc(Cl)cc2)c1C#N 2.24 µM, CC1=C(C#N)C(Nc2ccc(Cl)cn2)(C(F)(F)F)C(=O)N1 (stereo not drawn) 14.1 µM, CCC(CC)c1nnc(NC(=O)c2cccc(S(=O)(=O)N3CCc4ccccc43)c2)s1 1.58 µM, O=C1CCCN1c1ccc(S(=O)(=O)Oc2cccc(Cl)c2)cc1[N+](=O)[O-] 11.2 µM, CCCC(=O)Nc1ccc2nc(SCC(=O)Nc3ccc(N4CCOCC4)c(Cl)c3)sc2c1 2.24 µM, C[C@@H]1CN(CCCn2c3ccccc3c3ccccc32)C[C@H](C)N1 12.6 µM, N#Cc1cccc(NC(=O)N2CC3(CCN(C(=O)c4cc(C(F)(F)F)cc(C(F)(F)F)c4)CC3)C2)c1 12.6 µM, CCOC(=O)/C(C#N)=C1/SC(CC)C(=O)N1c1ccc(Br)cc1 (stereo not drawn) 12.6 µM, O=C1c2ccccc2C(=O)c2c1ccc(C(=O)O)c2-c1ccc2ccccc2c1 1.58 µM, COC(=O)c1ccccc1NC(=O)c1cc2nc(C3CC3)cc(C(F)(F)F)n2n1 3.55 µM, Cc1cc([N+](=O)[O-])ccc1-c1ccc(C2Nc3ccccc3C(=O)N2O)o1 (stereo not drawn) 2.82 µM, CCN(CC)c1ccc2c(c1)OC(N)=C(C#N)C2c1cccnc1 (stereo not drawn) 7.94 µM, Oc1ccc(Cl)cc1Cc1cc(Cl)cc(Cc2cc(Cl)ccc2O)c1O 2.51 µM, Nc1c(S(=O)(=O)c2ccccc2)c2nc3ccccc3nc2n1Cc1ccco1 3.55 µM, CCC(C)(C)NC(=O)c1ccc2c(c1)N(CC(=O)OC)C(=O)C(C)(C)O2 28.2 µM, COc1ccccc1C1(CC(=O)Nc2nccs2)CCOC(C(C)C)C1 (stereo not drawn) 10 µM, C[C@@H](C(=O)Nc1ccc2ccccc2c1)[C@@H]1C[C@@]1(C)[C@@H](NC(=O)c1cnccn1)c1ccccc1 0.0631 µM, CC(=O)c1sc(N)c(C(=O)OC(C)C)c1C 10 µM, c1ccc2c(CSCCc3ccncc3)cccc2c1 0.0631 µM, O=c1c(-c2cccc(Cl)c2)nc2cncnc2n1-c1ccccc1 10 µM, COc1cccc(Cn2c(=O)c(-c3cccs3)nc3cnc(OC)nc32)c1 3.16 µM, COc1cc(NC(=O)c2ccccc2)c(OC)cc1NC(=O)CN1CCN(c2ccccn2)CC1 3.16 µM, COC(=O)[C@@]1(Cc2ccc(F)cc2)[C@H]2c3cc(C(=O)N4CCCC4)n(Cc4ccc(C)c(F)c4F)c3C[C@H]2CN1C(=O)c1ccccc1 10 µM, COc1ccc(-n2ccnc2SCC(=O)Nc2ccccc2)cc1 5.01 µM, Cc1ccc([N+](=O)[O-])cc1NC(=S)NC(=O)C(C)(C)C 0.708 µM, O=C(NC(NC(=S)Nc1cc(Cl)ccc1Cl)C(Cl)(Cl)Cl)c1ccco1 (stereo not drawn) 0.0447 µM, C[C@@H](C(=O)Nc1ccc2ccccc2c1)[C@H]1C[C@]1(C)[C@H](NC(=O)OCc1ccccc1)c1ccccc1 1.58 µM, CC(C)(C)NS(=O)(=O)c1ccc(NS(=O)(=O)c2ccc(F)cc2)cc1 0.2 µM, COc1ccccc1C(=O)O/N=C1/CCCc2c1ccc(OC)c2[N+](=O)[O-] 12.6 µM, Cc1ccc(-n2ccc(=O)c(-c3ccnc(SCc4cccc(Cl)c4)n3)n2)cc1 3.16 µM, COc1ccc(-c2cc(C(F)(F)F)nc(SCc3cccc(C(=O)O)c3)n2)cc1 7.94 µM, COc1ccc(N2CC(C(=O)OCC(=O)c3cccc(OC)c3)CC2=O)cc1 (stereo not drawn) 17.8 µM, CC(C)C(CCNC(=O)CC(Cc1ccccc1)c1ccco1)c1ccco1 (stereo not drawn) 2.82 µM

AC50, inactive:
O=C(NCC1CCCO1)/C(=C\c1ccco1)NC(=O)c1ccccc1 (stereo not drawn), Cc1cc(-c2ccccc2)nnc1NCCN1CCOCC1, O=C(Nc1cccc(F)c1)N1CC2(CCN(C(=O)c3csnn3)CC2)C1, O=C1N=C(N2CCOCC2)S/C1=C/c1cccs1, O=C(Nc1ccc(Cl)c(Cl)c1)N1CCC(N2CCCCC2)CC1, COC(=O)C(NC(=O)c1ccccc1)=C1C=C(C)OC(C)=C1, CCN(CC)C(=O)C1=C(C)NC(=S)NC1c1cn(-c2ccccc2)nc1-c1ccc(Cl)cc1 (stereo not drawn), CC1(C)CCC=[N+]1[O-], Cc1ccccc1/C=C1\OC(=O)c2ccccc21, COc1ccc(-c2nc3c([nH]2)c(=O)n(C)c(=O)n3C)c(OC)c1, N#CCSc1ncnc2c1cnn2CCO, CN(C)CC[C@@H](c1ccccc1)c1ccccn1, C[n+]1cccc(CNC(=O)/C=N/O)c1, CCOC(=O)N1CCC(NC(=O)CCC(=O)N2CC(C)Oc3ccc(C)cc32)CC1 (stereo not drawn), Cc1ccccc1NC(=O)c1cnc(Nc2nc3ccccc3s2)nc1C, Cc1cc(C)n2nc(-c3sccc3-n3cccc3)cc2n1, O=c1c(-c2ccc(F)cc2)nc2cnc(N3CCOCC3)nc2n1Cc1cccs1, N=C(N)SCCN, COc1ccc(CCN(C)CCc2ccc(OC)c(OC)c2)cc1OC, CCOC(=O)c1c(NC(=O)/C=C/c2ccc3c(c2)OCO3)sc(C)c1C, CCc1nnc(NC(=O)CSc2ncnc3c2cnn3-c2ccc(OC)cc2)s1, CCCCN1CCCC[C@H]1C(=O)Nc1c(C)cccc1C, CCCCC[C@H](CC(=O)NO)C(=O)N[C@@H](C(=O)N1CCC[C@H]1CO)C(C)C, CN(C)CCCO[C@H]1[C@H]([C@H](O)CO)O[C@H]2OC(C)(C)O[C@@H]21, COCCCNC(=O)C1CC(=O)N(CCc2ccc(OC)c(OC)c2)C1 (stereo not drawn), CNCC[C@@H](Oc1ccccc1C)c1ccccc1, CCN(CC)CCC(=O)Nc1ccc2c(c1)N(C(=O)CN(CC)CC)c1ccccc1CC2, CCc1nnc(NC(=O)CCC(=O)NCc2ccccc2OC)s1, CCC1(C)Nc2ccccc2C(=O)N1O (stereo not drawn), CC(C)c1ccc(Cn2ccc3c4c(N)nc(NC5CC5)nc4ccc32)cc1, N[C@H](C(=O)N[C@@H]1C(=O)N2C(C(=O)O)=C(Cl)CS[C@@H]12)c1ccccc1, CCCCS(=O)(=O)NC1=NCN(Cc2ccco2)CN1, CC(=O)OCCNC(=O)c1cccnc1, Cc1nnc(SCC(=O)NCC2CCCCC2)n(N)c1=O, CN(C)c1ncc2nc(-c3ccc(Cl)cc3)c(=O)n(C)c2n1, CC(=O)N1CCC2(CCCN(Cc3ccccc3)C2)CC1, CC(=O)Nc1c(I)c(C(=O)N[C@H]2[C@@H](O)[C@H](O)[C@H](CO)O[C@@H]2O)c(I)c(N(C)C(C)=O)c1I, CN1CCN(c2ncc3ncc(=O)n(CCC#N)c3n2)CC1

activity, negative = inhibition, inactive:
C=CC[C@@H]1C=C[C@H](O/N=C(\C)CCN2CCCCc3nc(C)c(C)cc32)[C@H](CO)O1 0.735% [at 11.4 µM], CN(C)Cc1ccccc1-c1ccc2ncnc(NC3CCNCC3)c2c1 7.8% [at 2.29 µM], CCOC(=O)N/N=C1/C[C@@H](O)[C@@H](O)[C@@H]2[C@@H]3C(=O)N(C(C)(C)C)C(=O)[C@H]3CC[C@H]12 -0.388% [at 11.4 µM], O=C(O)c1cc(N=Nc2ccc([N+](=O)[O-])cc2)ccc1O -19.1% [at 11.4 µM], CC(C)=CCC/C(C)=C/CO/N=C1/C[C@@H](O)[C@@H](O)[C@@H]2[C@@H]3C(=O)N(C[C@@H]4CCCO4)C(=O)[C@H]3CC[C@@H]12 9.34% [at 11.4 µM], Cc1ccc(S(=O)(=O)NCc2cccc([N+](=O)[O-])c2)cc1 24.1% [at 11.4 µM], c1cncc(-c2ccc3ncnc(NCCN4CCOCC4)c3c2)c1 23.6% [at 2.29 µM], CN1CCN(c2cc(-c3ccc(N(C)C)cc3)ncn2)CC1 14.3% [at 2.29 µM], Br/C(=N\Nc1nn[nH]n1)c1ccncc1 -3.74% [at 11.4 µM], COC(=O)C/C=C\[C@@H](C)[C@@H](/C=N\OC[C@@H](O)[C@H]1O[C@H]2OC(C)(C)O[C@H]2[C@@H]1O)OC 8.96% [at 11.4 µM], COc1cccc(-c2cncnc2NCCN2CCOCC2)c1 1.81% [at 2.29 µM], CN(C)c1ccc(/C=N\NC(=O)c2cnc3ccccc3c2)cc1 -6.78% [at 11.4 µM], O=C1OCCC=C1[C@@H](O)CCc1ccccc1 5.4% [at 11.4 µM], CN(C)CCCNc1ncnc2nc[nH]c12 3.87% [at 11.4 µM], CN(C)Cc1ccccc1-c1nc(N2CCOCC2)c2ccccc2n1 5.66% [at 2.29 µM], c1ccc(Nc2ncncc2-c2ccoc2)cc1 4.61% [at 2.29 µM], CN(C)C(=O)c1ccc(-c2nccc(NCc3cccs3)n2)cc1 10.6% [at 2.29 µM], COC(=O)C/C=C\[C@@H](C)[C@@H](/C=N\O[C@@H](C)c1cn([C@H]2COC[C@H]2O)nn1)OC -15.9% [at 11.4 µM], O[C@]1(c2ccccc2)c2ccccc2NC2=NCCN21 3.96% [at 11.4 µM], O=C(O)CC[C@]1(C(=O)O)CCC(=O)c2ccccc21 -1.2% [at 11.4 µM], CC(=O)O[C@]12CC[N@+]3(C)CCCC[C@@H]3[C-]1Nc1ccccc12 2.24% [at 11.4 µM]
